Consider eleven compounds from PubChem BioAssay (NCI).

Common to all, as to assay: NCI-60 one-dose screen, 48 h (100 = growth as untreated, 0 = no growth, -100 = all killed)
Conditions in all cases: 10 µM unless noted

Experiment [1] concerns NCI-H23 lung.
For experiment [2], the system named is NCI-H226 lung.
The subject of experiment [3] is NCI-H322M lung.
The test system of experiment [4] is HOP-62 NSCLC.
Experiment [5] concerns NCI-H460 lung.
Experiment [6] concerns HOP-92 NSCLC.
The test system of experiment [7] is NCI-H522 lung.
The subject of experiment [8] is A549/ATCC NSCLC.
The test system of experiment [9] is 786-0 renal.
Experiment [10] relates to COLO 205 colon.

SMILES strings stand for the structures. Several values for one entry are separate records, joined by “and”; a condition that tells them apart may be missing. Identical values can stand only once. The panel holds about 83,000 compounds, 20% with a hit somewhere; the sample as a whole holds those more often.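 For each line, cells grew in 96-well plates with the test compound present at a single concentration for 48 hours.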 A number with no mark means an inactive call. Activity calls are given as the source filed them. How the source made its calls: active means growth percent below 10; inactive means the rest.

As for `CCOC(=O)c1ccc(Nc2ncnc3c2cnn3-c2cccc(F)c2)cc1`, the growth in experiment [1] is 110%; in experiment [2], 94.6%; in [3], 102%; in experiment [4], 93.7%; in experiment [5], 102%; in experiment [6], 90.6%. Besides, the growth in experiment [7] was 91.9%; in experiment [8], 102%; in experiment [9], 104%; in experiment [10], 113%.
Take `CN(C)CCCn1c2c(c3ccc(N4CCNCC4)cc3c1=O)C(=O)c1ccccc1-2`: the growth was -59.5% (active) in experiment [1]; 14.2% in experiment [2]; 13% in [3]; -34.7% (active) in experiment [4]; -47.9% (active) in [5]; 18.4% in experiment [6]. The growth was 5.51% (active) in experiment [7], -61.7% (active) in experiment [8], -95.3% (active) in [9] and 4.57% (active) in experiment [10].
Take `Brc1ccc(/C=C(/C2=NCCN2)n2ccc3ccccc32)cc1`: the growth is 87% in [1]; 62.1% in [2]; 75.7% in experiment [3]; 68.3% in experiment [4]; 76.4% in [5]; 34.3% in experiment [6]. Further, the growth in experiment [7] is 62.7%; in experiment [8], 77.9%; in experiment [9], 81.6%; in [10], 64.8%.
As to `NNCCc1ccccc1`, the growth in [1] was 103% and 88.8%; in [2], 93.3% and 75.7%; in experiment [3], 95.2%; in experiment [4] it was 104% and 103%; in experiment [5], 115% and 105%; in experiment [6] it was 83.1% and 102%. Also, the growth in [7] was 92.1% and 94.1%; in [8], 108% and 90.5%; in experiment [9], 95.2% and 106%; in experiment [10] it was 96.5% and 103%.
For the compound `Clc1ccc2c(c1)N(c1ncnc3ccc(-c4cnc5[nH]ccc5c4)cc13)CC2`, the growth is 40.6% in experiment [1]; 40.9% in experiment [2]; 41.3% in [3]; 13.8% in experiment [4]; 16.5% in [5]; 14.8% in [6]. Besides, the growth in experiment [7] was 30.6%; in [8] it was 21.4%; in experiment [9] it was 24.5%; in [10] it was 45.1%.
Turning to `COc1ccc(/C=C/C(=O)c2cc3c(N)c(C(=O)Nc4ccccc4)sc3nc2C)cc1`, the growth in experiment [1] was 28.8%; in [2], 42.7%; in experiment [3] it was 35.9%; in experiment [4] it was 32.9%; in [5], -1.05% (active); in experiment [6], 40.6%. For the same compound, the growth was -17.9% (active) in experiment [7], 16.8% in experiment [8], 20.2% in [9] and -17.4% (active) in [10].
Take `Clc1ccc(CNc2ccc3nc(CCC4CCCCC4)[nH]c3c2)cc1`: the growth in experiment [1] was 66.4%; in [2] it was 71.4%; in experiment [3], 87.9%; in experiment [4], 79%; in experiment [5], 60.6%; in [6], 28.8%. Besides, the growth was 54.8% in experiment [7], 59.8% in [8], 58.9% in [9] and -63.3% (active) in experiment [10].
Take `COc1cccc(C2C(C#N)=C(N)Oc3cc(OCCCCCC[P+](c4ccccc4)(c4ccccc4)c4ccccc4)ccc32)c1` (centres undefined): the growth in experiment [1] was -23.1% (active); in experiment [2], 7.81% (active); in experiment [3], 6.6% (active); in experiment [4], -39% (active); in experiment [5] it was -44.4% (active); in [6], -51.7% (active). Further, the growth in experiment [7] was -10.7% (active); in [8], 10.2%; in experiment [9], -46.3% (active); in experiment [10] it was -62.5% (active).
On to `Cc1nonc1-c1ccc2c(c1)OCO2`, for which the growth in experiment [1] is 91.5% and 112%; in [2], 94.3%; in experiment [3], 113% and 124%; in [4] it was 123% and 106%; in [5], 106%; in [7], 102% and 103%. The growth was 90.6% and 98.2% in [8]; 104% and 107% in experiment [9]; 114% and 140% in [10].
Consider `O=C1C(Nc2ccc(Cl)cc2)=C(I)C(=O)c2ncccc21`, for which the growth in [1] is 9.7% (active); in experiment [2], 88.4%; in experiment [3], 64.3%; in [4], 48.1%; in experiment [5] it was 17.5%; in experiment [6], -90.4% (active). For the same compound, the growth in [7] is -58.7% (active); in experiment [8], 35.5%; in experiment [9] it was 26.1%; in experiment [10], -45.9% (active).
On to `CN1CCCc2cc(/C=C3\SC(=S)N(C(Cc4ccc(O)cc4)C(=O)O)C3=O)ccc21` (centres undefined), for which the growth in experiment [1] is 78%; in experiment [2], 99.8%; in [3], 108%; in [4], 109%; in experiment [5], 107%; in experiment [6] it was 93.8%. Moreover, the growth in experiment [7] was 91.5%; in experiment [8] it was 105%; in experiment [9], 99.8%; in experiment [10], 112%.
